aSyn rescue: rescues yeast growth from alpha-synuclein toxicity | AID 652106 | Potency, µM (top dose mostly 46.1 µM), inactives show top-dose growth rescue (activation), actives largely listed as activators | hit rate 0.14% among 370,000 | Yeast expressing alpha-synuclein, growth rescue, BacTiter-Glo, 24 h; note: % of control where 0% means no effect; nearly all actives have a fitted effect of over 65% in size
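Readout is rescue of growth in alpha-synuclein-expressing yeast, so inhibitors of toxicity appear as activators. Growth after 24 hr at 30 deg C in galactose medium is quantified by luminescence.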
Abeta yeast res: A-beta toxicity reversal in yeast. Potency, µM (top dose mostly 46.1 µM), actives largely listed as activators. yeast expressing A-beta42, growth rescue, OD600, 48 h; response scale: 0% DMSO, 100% iron-clioquinol control. hit rate 0.063% among 410,000. AID 1347071; note: nearly all actives have a fitted effect of over 55% in size
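Yeast A-beta toxicity model in growth medium with pinned compounds, 48 h at 30 C; growth read as absorbance at 600 nm. Normalized to FeCl3/clioquinol equimolar mix (positive) and DMSO (negative).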
FUS yeast rescue: rescues growth of FUS-expressing yeast. S. cerevisiae FUS-expressing, growth rescue, OD600, 24 h. Potency, µM (highest dose often 76.6 µM), hits mostly activators. hit rate 0.24% among 390,000;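 note: plate controls were DMSO vehicle for no effect and reference control for full effect; nearly all actives have a fitted effect of over 55% in size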
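Absorbance at 600 nm, taken 24hr after compound addition, measured rescue of FUS-yeast growth at 30C. Induction used 2% galactose with seeding at OD 0.005. Controls: CP55940 from 92uM final, DMSO only.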
TDP43 rescue: TDP-43 toxicity inhibition in yeast | TDP-43 expressing yeast growth rescue, BacTiter-Glo, 24 h | Potency, µM (top dose mostly 46.1 µM), for the others: at the highest dose growth rescue (activation), most hits filed as activators | hit rate 1.8% among 410,000; note: % of control where 0% means no effect; nearly all actives have a fitted effect of over 50% in size
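Yeast expressing TDP-43 (pregrown in raffinose, seeded at OD600=0.02 in galactose medium) exposed to compounds 24 hr at 30 deg C. Growth read by BacTiter-Glo luminescence; rescue of toxicity appears as increased signal.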
* hit, by the source's call; i = inactive; ? = inconclusive; . = no result given; ! = not confirmed by another sample; [ ] = remark or other dose. The list is not random: actives were taken first. Their share in the collection is about 2.1%. Calls come from the whole dose curve; as a rule, active = well fitted curve in the direction sought with a large enough effect; inconclusive = small, poorly fitted or top-dose-only effect, or another doubt; inactive = no such curve, though single readings can be large; an effect the other way counts as inactive or inconclusive. Potency is the fitted concentration of half-maximal effect.

SMILES	aSyn rescue	Abeta yeast res	FUS yeast rescue	TDP43 rescue
O=C1N(c2ccccc2)C(c2cccnc2)N2CCCN12 (stereo unspecified)	0.4%	i	i	-28.3%
CC1=CC(=O)OC2CC3OC4C[C@@H](C)C5OC6CC7O[C@]8(C)C/C=C\C9OC%10CC%11OC(CC(C)C%12OCCO%12)CC(O)[C@]%11(C)OC%10CC9OC8C[C@]7(C)O[C@]6(C)CCC5OC4C[C@]3(C)OC12 (stereo partly specified)	-8.6%	i	10µM*	7.9%
C=C(C=O)CC1CC(O)[C@]2(C)OC3C[C@@H]4OC5C[C@]6(C)O[C@]7(C)CCC8OC9C[C@]%10(C)OC(/C(C)=C\CO)C(O)CC%10OC9CC(C)C8OC7CC6O[C@]5(C)C/C=C\C4OC3CC2O1 (stereo partly specified)	0.6%	i	?	17.7%
Cc1c(C(c2ccc(F)cc2)c2c(O)c3ccccc3oc2=O)c(=O)n(-c2ccccc2)n1C (stereo unspecified)	3.9%	?	?	?
O=C(CN1C(=O)CN=C(c2ccccc2)c2ccccc21)Nc1cccc(C(F)(F)F)c1	.	i	?	35.5µM*
Cc1cc2oc(=O)cc(-c3ccccc3)c2c(C)c1-c1ccc(CO)cc1	-14.8%	i	i	35.5µM*
COC(=O)C1=C(c2ccc(-c3ccccc3)c(F)c2)C[C@@H]2CC[C@H]1N2C(=O)N1CCOCC1	-5.6%	i	?	20µM*
COC(=O)C1=C(c2ccccc2OCc2ccccc2)C[C@@H]2CC[C@H]1N2C(=O)NCc1ccc(Cl)cc1	12.8%	i	31.6µM*	?
CCOC(=O)c1c(NC(NC(=O)CF)C(Cl)(Cl)Cl)sc2c1CCCC2 (stereo unspecified)	10.4%	i	i	22.4µM*
CC1(O)CCN2C(=O)CCc3cccc1c32 (stereo unspecified)	-6.8%[1.84 µM]	i	i	12.6µM*
O=C(Nc1ccc(F)cc1F)c1cccn(Cc2ccccc2)c1=O	4.6%	i	i	1.2%[9.22 µM]
C=CCOC(Cn1ccnc1)c1ccc(Cl)cc1Cl (stereo unspecified)	?	i	i	11.2µM*
Cc1ccsc1C(=O)C1CCCN(Cc2ccc(-n3cccn3)cc2)C1 (stereo unspecified)	-2.7%	i	i	-11.5%
CC(=O)c1ccc2c(c1)C1C(Cl)C(Sc3ccccc3[N+](=O)[O-])CC1C(c1ccccc1)N2 (stereo unspecified)	-8.3%	i	39.8µM*	-3.7%
Cc1ccc(F)cc1NC(=O)c1ccc(Cn2nc(N3CCN(c4ccccc4)CC3)ccc2=O)o1	.	i	?	25.1µM*
Cc1ccc(CS(=O)(=O)CCC(=O)N2CCC3(CC2)OCCO3)cc1	3.2%	i	i	-26.8%
C[C@@H]1CC[C@H]2[C@@H](C)C(=O)O[C@@H]3O[C@@]4(C)CC[C@@H]1[C@]32OO4	0.0%	i	i	4.47µM*
O=C1/C(=C/c2cccc([N+](=O)[O-])c2)N2CCC1CC2	5.6%	i	i	-10.5%
O=P(Nc1cccc(F)c1)(Oc1ccccc1F)Oc1ccccc1F	17.8µM*	?	i	27.9%
COC(=O)C1=C(c2cccc(OCc3ccccc3)c2)C[C@@H]2CC[C@H]1N2C(=O)NCc1ccc([N+](=O)[O-])cc1	0.7%	i	i	27.9%
O=C(N/N=C/c1c(O)n(CCc2ccc(F)cc2)c(=O)[nH]c1=O)c1ccccc1	-0.7%	i	i	-0.6%
C[C@]12CC[C@H](O)C[C@@H]1CC[C@@H]1[C@@H]2CC[C@]2(C)[C@@H](C(=O)O)C[C@@H]12	-6.9%	i	i	?
N#CC1c2ccccc2C=CN1C(=O)c1ccc(N(CCCl)CCCl)cc1 (stereo unspecified)	7.94µM*	i	i	1.5%
COc1cccc(OC)c1C1=NCC(=O)Nc2c1oc1ccc(Br)cc21	-2.5%	i	i	15.2%
COC(=O)C1=C(c2ccccc2OCc2ccccc2)C[C@@H]2CC[C@H]1N2C(=O)NCc1ccc(N(C)C)cc1	18.0%	i	i	19.4%
SMILES	aSyn rescue	Abeta yeast res	FUS yeast rescue	TDP43 rescue
Cc1ccccc1-n1c(/C=C/c2c(C)[nH]c3ccccc23)nc2ccccc2c1=O	.	i	i	15.8µM*
CCC(C)NC(=O)CCC(=O)OC1O[C@H]2OC3(C)CC[C@H]4[C@H](C)CCC(C1C)C24OO3 (stereo partly specified)	-9.4%	i	i	35.5µM*
COc1ccc(C(c2c(O)c3ccccc3oc2=O)c2c(C)n(C)n(-c3ccccc3)c2=O)cc1 (stereo unspecified)	-0.6%	i	i	22.4µM*!
Cc1ccc(NC(=O)C2CCN(C(=O)c3cnn(-c4ccccc4)c3-n3cccc3)CC2)cc1Cl	.	i	i	35.5µM*
CCCNC(=O)Cn1cnc2sc(C(=O)N3CCC4(CC3)OCCO4)c(C)c2c1=O	-0.4%	i	i	6.9%
COc1ccc2c(c1)C13CCCCC1C(C2)N(C)CC3 (stereo unspecified)	2.4%	.	.	.
Cc1ccccc1-n1nc(C)c2c1NC(=O)CSC2c1ccccc1C(F)(F)F (stereo unspecified)	.	i	i	35.5µM*
Cc1ccc(C(c2nnnn2Cc2ccccc2)N2CC=C(c3ccc(F)cc3)CC2)cc1 (stereo unspecified)	0.2%	i	i	-4.2%
CN1CCCC(C(=O)c2ccc(Cl)cc2)C1 (stereo unspecified)	-18.8%	i	i	-4.2%
CC(=O)Nc1cc(C(=O)N2CCC3(CC2)OCCO3)ccc1S(=O)(=O)c1ccc(Cl)cc1	-5.6%	i	i	-7.8%
O=c1c2ccccc2nc(-c2cccs2)n1-c1ccccc1	2.1%	i	i	21.5%
CCC(=NCCCn1ccnc1)c1c(O)n(Cc2ccccc2)c(=O)[nH]c1=O	-2.1%	i	i	31.6µM*
Cc1ccccc1-n1c(/C=C/c2ccc(N(C)C)cc2)nc2ccccc2c1=O	-4.6%	i	i	?
COC(=O)C1=C(c2ccccc2OCc2ccccc2)C[C@@H]2CC[C@H]1N2C(=O)NCc1ccc([N+](=O)[O-])cc1	14.0%	i	28.2µM*	23.1%
C[C@]12CCC3[C@@H](CCC4=CC(=O)CC[C@@]43C=O)C1CCC2=O (stereo partly specified)	-1.1%	i	i	3.9%
Cc1ccc(Cn2nnnc2CN2CCC(n3nnc4cc(C)ccc43)CC2)cc1	2.1%	i	i	20µM*
O=C1OCCN1P(=O)(c1ccccc1)c1ccccc1	-9.6%	i	i	0.0%
Cc1nc2c(=O)n(C)c(=O)nc-2n(C)n1	22.5%	i	.	-50.9%
C[C@]12CC[C@H](O)C[C@@H]1CC[C@@H]1[C@@H]2CC[C@]2(C)C(=O)CC[C@@H]12	?	i	i	14.1µM*
Cc1ccc(/C=C2\C(=O)NC(=S)N(c3ccc(F)cc3)C2=O)o1	-0.4%	i	i	11.2µM*
O=C(Nc1ccc(OC(=O)N2CCCC2)cc1)N1CCOCC1	3.1%	i	i	-10.6%
C[C@@H]1CCC2[C@@H](C)C(=O)O[C@@H]3OC4(C)CCC1[C@@]23OO4 (stereo partly specified)	-0.3%	i	i	7.94µM*
COC1C(C)OC(OC2CC(C)(O)Cc3cc4c(c(O)c32)C(=O)c2c(O)cc3c(c2C4=O)OC2OC3(C)C(O)C(N(C)C)C2O)C(OC)C1(C)OC (stereo unspecified)	?	i	.	22.4µM*
